ANO1 activ: mouse TMEM16A channel activation, primary screen | B-score at 10 µM | AID 623877 | HEK293 TMEM16A/YFP-H148Q/I152L, iodide quench fluorescence; active compounds read low | 340,000 tested, 0.3% active | Q8BHY3;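 active = fluorescence-ratio B-score plate-corrected deviation score at least 3 library SD below zero, with starting fluorescence score within 5 deviations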;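 also: channel opened by trigger with iodide after compound preincubation; score built on the fluorescence ratio of max minus min over baseline; more negative score means more quench and so TMEM16A activation or potentiation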
Target sequence (Q8BHY3 whole entry, looked up): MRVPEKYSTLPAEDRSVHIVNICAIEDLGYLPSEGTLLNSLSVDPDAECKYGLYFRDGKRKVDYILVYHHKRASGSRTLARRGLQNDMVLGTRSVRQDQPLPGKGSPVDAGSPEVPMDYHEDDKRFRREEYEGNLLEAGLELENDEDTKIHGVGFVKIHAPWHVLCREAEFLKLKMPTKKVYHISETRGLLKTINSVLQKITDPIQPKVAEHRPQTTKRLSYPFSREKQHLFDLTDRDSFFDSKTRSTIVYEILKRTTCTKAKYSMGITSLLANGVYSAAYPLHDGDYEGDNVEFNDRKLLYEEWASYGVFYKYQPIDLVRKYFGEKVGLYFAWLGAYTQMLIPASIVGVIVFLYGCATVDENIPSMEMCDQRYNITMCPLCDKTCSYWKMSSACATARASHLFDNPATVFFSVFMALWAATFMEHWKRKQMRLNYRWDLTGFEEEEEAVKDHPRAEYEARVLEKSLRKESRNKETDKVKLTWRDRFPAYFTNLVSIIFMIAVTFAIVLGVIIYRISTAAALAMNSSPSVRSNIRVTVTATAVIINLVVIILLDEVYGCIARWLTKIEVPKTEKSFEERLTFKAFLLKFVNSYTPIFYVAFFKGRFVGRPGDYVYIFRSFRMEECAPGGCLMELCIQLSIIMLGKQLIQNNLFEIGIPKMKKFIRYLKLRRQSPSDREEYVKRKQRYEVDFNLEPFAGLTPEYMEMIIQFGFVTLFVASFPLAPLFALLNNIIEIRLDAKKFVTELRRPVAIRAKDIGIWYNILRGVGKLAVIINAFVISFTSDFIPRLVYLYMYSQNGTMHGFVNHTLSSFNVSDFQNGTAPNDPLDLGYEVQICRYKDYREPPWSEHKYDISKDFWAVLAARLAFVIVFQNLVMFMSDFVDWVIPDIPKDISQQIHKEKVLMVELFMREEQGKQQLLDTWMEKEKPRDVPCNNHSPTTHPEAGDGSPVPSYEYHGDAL
ANO1 block: mouse TMEM16A channel inhibition, primary screen | normalized B-score (activity score, 25-100; higher = stronger inhibition) at 10 µM | HEK293 TMEM16A/YFP iodide influx fluorescence, ionomycin | Q8BHY3 | 310,000 tested, 1.2% active;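 active = ratio plate-corrected score three or more library SD toward inhibition, starting fluorescence score within five deviations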;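 also: score derived from kinetic fluorescence span divided by baseline fluorescence per well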
697 NFkB inh: inhibitors of the PMA/ionomycin-induced NF-kB reporter in 697 B cells | inhibition, % at 4 µM | 697 B-cell NF-kB luciferase reporter, 16 h | 330,000 tested, 0.33% active; in the data active = inhibition above about 35%
KLF5 inhibitor: suppresses KLF5 promoter-driven expression | 290,000 tested, 0.23% active | DLD-1 KLF5 promoter-luciferase reporter, luminescence | inhibition, % at 5 µM;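 active = inhibition above a per-plate limit of that plate's mean compound inhibition plus 3 SD, cut at about 60% in these data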;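 also: 0% = DMSO wells and 100% = LY294002 at 200 µM; higher means less KLF5 promoter-driven luciferase light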
Jurkat NFkB inh: inhibitors of the PMA/ionomycin-induced NF-kB reporter in Jurkat cells; PMA/ionomycin-induced NF-kB luciferase reporter, luminescence; inhibition, % at 4 µM; 330,000 tested, 0.53% active; AID 435003; in the data active = inhibition above about 50%
aSyn UTR inh: MLPCN primary screen, SNCA 5' untranslated region | alpha-synuclein 5'UTR reporter, inhibitor activity | inhibition, % (tested at 7.5 µM) | 300,000 tested, 0.82% active; in the data active = inhibition above about 60%;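 also: H4 neuroglioblastoma cells stably carrying SNCA 5'UTR luciferase fusion; 0% = DMSO wells and 100% = positive control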
Numbers without * were called inactive; i = inactive; nt = no result given. Sampled rows, rich in hits. Any-hit rate of the full collection: about 2.5%.

SMILES	ANO1 activ	ANO1 block	697 NFkB inh	KLF5 inhibitor	Jurkat NFkB inh	aSyn UTR inh
O=c1c(Cc2ccc(Cl)cc2Cl)c(O)ccn1Cc1ccc(Cl)cc1	i	100*	8	2	-7	5
CCN1CCN(c2sc(S(C)(=O)=O)nc2S(=O)(=O)c2ccc(C)cc2)CC1	i	i	-4	-25	11	1
Cc1ccccc1NC(=O)Cc1nc(COC(=O)c2ncc(Cl)c(Cl)c2Cl)cs1	i	nt	nt	nt	nt	nt
CCn1c(=O)c(C(=O)NNC(=O)c2ccccc2Cl)c(O)c2ccccc21	i	i	7	-6	19	-12
O=C1CCSc2c1ccc1ccccc21	i	nt	nt	nt	nt	nt
Cc1ncc([N+](=O)[O-])n1CC(=O)Nc1ccc(F)cc1F	i	i	3	-30	8	0
Cc1cc(NC(=O)c2ccc(S(=O)(=O)N3CCCC3)cc2)nc2c1c(=O)oc1ccccc12	-14*	nt	nt	-7	nt	0
Cc1ccc(OCCn2cnc3cc([N+](=O)[O-])ccc3c2=O)cc1	i	i	34	2	-1	2
N#CC(c1ccc(Cl)cc1)c1ccc2c(C(F)(F)F)cc(C(F)(F)F)nc2n1 (stereo unspecified)	i	100*	-8	-9	5	112*
CC(C)Cc1ccc(C(C)C(=O)Nc2ccccc2O)cc1 (stereo unspecified)	i	25*	-14	5	44	-4
Cc1nc(NC2=NCN(CCc3ccccc3)CN2)nc2c(C)cccc12	nt	nt	nt	11	nt	nt
CCN1CCN(C(=O)c2cc(COc3ccc(F)cc3F)on2)[C@@H](C)C1=O	i	i	-51	-33	3	8
CC(OC(=O)c1ccccc1NS(=O)(=O)c1cccc(C(F)(F)F)c1)C(=O)N(C)Cc1ccccc1 (stereo unspecified)	i	100*	5	-2	12	6
Cc1ccc(NC(=O)O/N=C/c2ccc(N(C)C)cc2)cc1	i	i	-132	-24	-126	-71
Cc1ccc(C)c(Cn2c3ccccc3c3cnn(CC(=O)NCc4ccccn4)c(=O)c32)c1	-7.2*	i	-28	2	-5	12
CCOc1cc(CNS(=O)(=O)c2ccc3c(c2)CC(=O)N3C)cc(OCC)c1OCC	-5.2*	i	-3	-30	-8	-4
CN(c1ccccc1)S(=O)(=O)c1ccc(-c2ccccc2)cc1	i	25*	-55	-54	6	-30
CCCOc1ccc(C2=NNC(=O)CC2)cc1	i	i	-2	11	-17	77*
O=C(Nc1ccc(CN2CCS(=O)(=O)CC2)cc1)c1ccc(C(F)(F)F)cc1	i	i	-46	-27	38	3
COc1ccccc1C1CCN(c2cc(O)ccc2[N+](=O)[O-])CC1	i	100*	-11	-14	4	-20
CCOC(=O)N1CCN(S(=O)(=O)c2ccc(C(=O)NNc3nc4cc(C)cc(C)c4s3)cc2)CC1	i	i	-22	11	-3	66*
C=C1C(=O)c2sccc2C(c2ccc(OC)c(OC)c2)C1COC(C)=O (stereo unspecified)	-4.8*	nt	nt	nt	nt	nt
O=S(=O)(NC1CCCCC1N1CCCCC1)c1ccccc1 (stereo unspecified)	i	i	0	-20	0	-5
COc1ccccc1/C=C/C(=O)OCC(=O)N1CCN(S(=O)(=O)c2ccc(C)cc2C)CC1	i	nt	-8	nt	6	nt
C=CCn1c(C)cc(C(=O)CN2C(=O)NC3(CCCc4ccccc43)C2=O)c1C (stereo unspecified)	i	i	-21	-25	-1	-13
SMILES	ANO1 activ	ANO1 block	697 NFkB inh	KLF5 inhibitor	Jurkat NFkB inh	aSyn UTR inh
COc1ccc(C(=O)Nn2c(SCC(=O)NCc3ccco3)nc3ccccc3c2=O)cc1	i	i	-98	-80	-23	81*
Cc1cccc(NC(=S)NCC(C)CSc2ccc(Cl)cc2)c1 (stereo unspecified)	i	25*	-7	4	2	3
COCCCNC(=O)CCNS(=O)(=O)c1ccc(C)cc1	i	25*	7	-29	2	43
NC(=O)NOCc1ccc(Cl)cc1Cl	i	i	-7	-26	0	15
CCOc1ccc(CCNC(=O)c2cccc(S(=O)(=O)N3CCCCC3)c2)cc1OCC	i	i	-44	nt	-1	-17
N#Cc1ccsc1NC(=O)CCN1C(=O)C2CCCCC2C1=O (stereo unspecified)	i	nt	-7	nt	5	nt
COc1ccc(-c2cc3nc(CCl)[nH]c(=O)c3s2)cc1	i	i	-41	39	-45	71*
O=c1c(-c2ccc(O)cc2)coc2cc(O)cc(O)c12	i	i	-175	nt	-63	-99
O=C(c1ccccc1NS(=O)(=O)c1ccc(F)cc1)N1CCCCC1	i	i	21	-10	-1	7
CN(C)CC(CCC(CN(C)C)C(=O)c1ccccc1)C(=O)c1ccccc1 (stereo unspecified)	-9.5*	nt	nt	91*	nt	-37
CCCCN(C)S(=O)(=O)c1ccc(C(=O)Nc2nnc(C3=COCCO3)o2)cc1	i	i	10	8	2	3
O=C(CSc1ccc2nnc(-c3cccnc3)n2n1)Nc1ccccc1C(F)(F)F	i	i	-25	-33	-2	-5
O=C(c1ccc(Oc2ccc([N+](=O)[O-])cc2)cc1)N1CCCCCC1	i	25*	-14	-23	8	-9
O=C(NC1CC1)c1cccc(S(=O)(=O)Nc2ccccc2F)c1	-4.9*	i	3	nt	-6	8

Screening data (PubChem)
